The text below walks through data of PubChem BioAssay.

In assay [1] the target is Cell division control protein 42 homolog (Homo sapiens) (UniProt P60953). As to the kind of experiment: inhibition of fluorescent GTP binding to constitutively active Cdc42 – biochemical, multiplex bead flow cytometry, Bodipy-FL-GTP, dose response (AID 1333;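 active = fitted half-maximal concentration within the tested dose range, moderate curve steepness, a statistically real signal drop, and little compound fluorescence or tag-binding interference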). In general terms: In flow cytometry, cells or beads pass a laser one at a time.
Assay [2] has the same target. As to the kind of experiment: inhibition of fluorescent GTP binding to wildtype Cdc42 – biochemical, multiplex bead flow cytometry, Bodipy-FL-GTP, dose response (AID 1334;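 active = fitted half-maximal concentration within the tested range, moderate curve steepness, significant signal drop, and little compound fluorescence or bead-linkage interference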). To be noted: bead-based flow cytometry, Bodipy-FL-GTP binding to GST-Cdc42; at 100 µM (top of the series) unless noted.
Assay [3] concerns the target GTPase HRas (Homo sapiens) (UniProt P01112). As to the kind of experiment: Ras wt fluorescent GTP loading blockade – biochemical, wildtype, multiplex bead flow cytometry, dose response (AID 1335). To be noted: bead-based flow cytometry, Bodipy-GTP binding to GST-Ras; at 100 µM (top of the series) unless noted.
Assay [4] concerns Ras-related protein Rab-7a (dog), GTP binding. Nature of the assay: blockers of fluorescent GTP binding to Rab7 – biochemical, wildtype, multiplex bead flow cytometry, dose response (AID 1336; call rule not given here).
Assay [5] deals with Ras-related C3 botulinum toxin substrate 1 (Homo sapiens) (UniProt P63000). As to the kind of experiment: inhibition of wildtype Rac1 nucleotide loading – biochemical, multiplex bead flow cytometry, dose response (AID 1340;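 active = dose curve with midpoint inside tested range, moderate steepness, plateau gap beyond fit error, low compound glow and bead-link interference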). Particulars: GST-Rac1 beads, Bodipy-FL-GTP binding; at 100 µM (top of the series) unless noted.
Assay [6] concerns the target GTPase HRas (Homo sapiens) (UniProt P01112). Nature of the assay: blockade of GTP loading onto mutant Ras – biochemical, activated mutant, multiplex bead flow cytometry, dose response (AID 1341;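 active = dose-response curve with midpoint inside the tested range, moderate steepness, significant amplitude and little compound fluorescence or bead-attachment interference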;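 note: GST-tagged constitutively activated Ras mutant immobilized on beads and multiplexed with other GTPases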).

For part of these data: Entries with a potency or affinity are not part of this list. The source made the active and inactive calls.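 Rule for the calls, unless noted: active = fitted half-maximal concentration within 10 nM to 100 µM, steepness 0.5 to 2, significant signal drop, low assay interference; inactive = the rest.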

GTPase HRas (Homo sapiens), sequence (P01112 whole entry, looked up): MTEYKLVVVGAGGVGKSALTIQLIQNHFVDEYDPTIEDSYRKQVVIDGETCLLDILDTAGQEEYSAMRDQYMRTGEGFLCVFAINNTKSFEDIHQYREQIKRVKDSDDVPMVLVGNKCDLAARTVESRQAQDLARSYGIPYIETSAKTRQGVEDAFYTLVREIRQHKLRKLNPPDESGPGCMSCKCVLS
Cell division control protein 42 homolog (Homo sapiens), sequence (P60953 whole entry, looked up): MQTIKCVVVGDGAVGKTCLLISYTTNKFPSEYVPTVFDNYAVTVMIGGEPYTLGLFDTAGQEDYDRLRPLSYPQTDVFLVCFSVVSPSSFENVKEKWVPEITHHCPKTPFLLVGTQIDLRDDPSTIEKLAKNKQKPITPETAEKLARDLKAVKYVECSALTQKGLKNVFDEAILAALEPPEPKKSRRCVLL

Take `CCc1ccccc1NC(=O)N1C2CCCC1CC(NC(C)=O)C2` (stereo not given): the result in assay [1], in assay [4] and in assay [6] was inactive. Further, the fluorescence, percent of control (lower = inhibition) in assay [2] came out at 102%. In addition, the GTP binding, percent of control in assay [3] is 152%. The molecule also registered a GTP binding signal, raw median fluorescence (lower = inhibition) (MCF (arbitrary fluorescence units)) in assay [5] of 191.

`O=C(CSc1ccc2nnc(-c3cccs3)n2n1)N1CCCC1`: the molecule was called inactive in assay [1], in assay [4] and in assay [6]. Besides, the fluorescence, percent of control (lower = inhibition) in assay [2] was 33%. Also, the GTP binding, percent of control in assay [3] amounted to 74.6%. The same molecule came in with a GTP binding signal, raw median fluorescence (lower = inhibition) (MCF (arbitrary fluorescence units)) in assay [5] of 178.

For the molecule `Cc1sc2ncnc(Sc3ccccc3C(=O)O)c2c1C`, the call in assay [1], in assay [4] and in assay [6] was inactive. Besides, in assay [2], the fluorescence, percent of control (lower = inhibition) is 103%. The molecule further registered a GTP binding, percent of control in assay [3] of 117%. Further, the GTP binding signal, raw median fluorescence (lower = inhibition) (MCF (arbitrary fluorescence units)) in assay [5] turned out to be 84.4.

`Cc1ccc(Sc2ncccc2C(=O)O)c(C)c1`: the molecule was called inactive in assay [1], in assay [4] and in assay [6]. For the same molecule, the fluorescence, percent of control (lower = inhibition) in assay [2] turned out to be 78%. The molecule also gave a GTP binding, percent of control in assay [3] of 78.1%. Also, the GTP binding signal, raw median fluorescence (lower = inhibition) (MCF (arbitrary fluorescence units)) in assay [5] is 309.

For the molecule `Cc1ccc(C2=NN(S(=O)(=O)c3ccccc3)C(c3ccccc3O)C2)cc1` (stereo not given), the call in assay [1], in assay [4] and in assay [6] was inactive. The fluorescence, percent of control (lower = inhibition) in assay [2] was 50.2%. In addition, the GTP binding, percent of control in assay [3] was found to be 104%. The same molecule had a GTP binding signal, raw median fluorescence (lower = inhibition) (MCF (arbitrary fluorescence units)) in assay [5] of 158.

With `Cc1cc(C)n2nc(C(=O)Nc3ccc(S(=O)(=O)N4CCCC4)cc3)nc2n1`, the molecule was classed as inactive in assay [1], in assay [4] and in assay [6]. Besides, the fluorescence, percent of control (lower = inhibition) in assay [2] was 37%. Moreover, the GTP binding, percent of control in assay [3] was found to be 82.5%. In addition, the GTP binding signal, raw median fluorescence (lower = inhibition) (MCF (arbitrary fluorescence units)) in assay [5] was determined as 257.

Turning to `CCN1/C(=C/c2ccc3cc(C)ccc3[n+]2C)Sc2ccc3sccc3c21`, the molecule was classed as inactive in assay [1], in assay [4] and in assay [6]. Further, the fluorescence, percent of control (lower = inhibition) in assay [2] was 41.6%. This molecule registered a GTP binding, percent of control in assay [3] of 74.4%. Also, in assay [5], the GTP binding signal, raw median fluorescence (lower = inhibition) (MCF (arbitrary fluorescence units)) is 263.

On to `COc1ccccc1OCc1ccoc1C(=O)O`, for which the outcome in assay [1], in assay [4] and in assay [6] was inactive. Besides, the fluorescence, percent of control (lower = inhibition) in assay [2] was determined as 62.9%. In assay [3], the GTP binding, percent of control is 87%. Further, in assay [5], the GTP binding signal, raw median fluorescence (lower = inhibition) (MCF (arbitrary fluorescence units)) worked out at 35.8.

On to `CCOc1ccc(-n2nc3c(SCCN4CCCC4)nnc(C)c3c2C)cc1`, for which the molecule was classed as inactive in assay [1], in assay [4] and in assay [6]. For the same molecule, in assay [2], the fluorescence, percent of control (lower = inhibition) is 57.3%. Further, the GTP binding, percent of control in assay [3] was 71.4%. Besides, the GTP binding signal, raw median fluorescence (lower = inhibition) (MCF (arbitrary fluorescence units)) in assay [5] was determined as 230.

Regarding `COc1ccc(OCc2oc3ccc(OC)cc3c2C(=O)O)cc1`, the result in assay [1], in assay [4] and in assay [6] was inactive. Moreover, in assay [2], the fluorescence, percent of control (lower = inhibition) turned out to be 53.9%. Further, in assay [3], the GTP binding, percent of control was 82.7%. Further, in assay [5], the GTP binding signal, raw median fluorescence (lower = inhibition) (MCF (arbitrary fluorescence units)) stood at 28.2.

On to `CCOC(=O)C1(Cc2cccc(F)c2)CCN(Cc2nc(CC)[nH]c2C)CC1`, for which the call in assay [1], in assay [4] and in assay [6] was inactive. Moreover, the fluorescence, percent of control (lower = inhibition) in assay [2] amounted to 48.2%. In assay [3], this molecule yielded a GTP binding, percent of control of 90.4%. This molecule also displayed a GTP binding signal, raw median fluorescence (lower = inhibition) (MCF (arbitrary fluorescence units)) in assay [5] of 274.

As for `COc1ccc(/C=C(/C#N)C(=O)Nc2ccc(O)cc2)cc1C(=O)O`, the outcome in assay [1], in assay [4] and in assay [6] was inactive. In assay [2], the fluorescence, percent of control (lower = inhibition) turned out to be 29.4%. Also, the GTP binding, percent of control in assay [3] worked out at 74.4%. In addition, the GTP binding signal, raw median fluorescence (lower = inhibition) (MCF (arbitrary fluorescence units)) in assay [5] was 177.

Turning to `Cc1ccc(C(=O)O)c(OCc2ccccc2C)c1`, the molecule was called inactive in assay [1], in assay [4] and in assay [6]. For the same molecule, in assay [2], the fluorescence, percent of control (lower = inhibition) was found to be 62.4%. In assay [3], this molecule returned a GTP binding, percent of control of 208%. In assay [5], this molecule displayed a GTP binding signal, raw median fluorescence (lower = inhibition) (MCF (arbitrary fluorescence units)) of 59.3.

Regarding `COc1cccc(-c2cc(C(F)(F)F)c(C#N)c(=O)[nH]2)c1`, the result in assay [1], in assay [4] and in assay [6] was inactive. For the same molecule, in assay [2], the fluorescence, percent of control (lower = inhibition) came out at 30%. The same molecule came in with a GTP binding, percent of control in assay [3] of 75.7%. Further, in assay [5], the GTP binding signal, raw median fluorescence (lower = inhibition) (MCF (arbitrary fluorescence units)) was 230.

In the case of `COc1cc(N=c2oc3c(C)ncc(CO)c3cc2C(N)=O)cc(OC)c1OC`, the molecule was classed as inactive in assay [1], in assay [4] and in assay [6]. Further, the fluorescence, percent of control (lower = inhibition) in assay [2] stood at 26.9%. The GTP binding, percent of control in assay [3] is 58.2%. Besides, in assay [5], the GTP binding signal, raw median fluorescence (lower = inhibition) (MCF (arbitrary fluorescence units)) came to 139.
